# Data from PubChem BioAssay (Tox21).
# Records with an inconclusive call do not appear. Calls of active or inactive are those of the source. Calls come from the whole dose curve.
# Molecular target: Thyrotropin receptor (Homo sapiens) (UniProt P16473)
# Assay: qHTS assay to identify small molecule agonists of the thyroid stimulating hormone receptor (TSHR) signaling pathway (AID 1224843); note: nearly all actives have a fitted effect of over 45% in size
# Conditions: TSHR-HEK293 cells, cAMP HTRF, agonist mode, 30 min; series mostly up to 92.4 µM; activation: at the top concentration
# How it was run: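 Agonist activity read as cAMP rise via d2/cryptate HTRF competition, 1 h room-temperature detection, in HEK293 cells expressing TSHR. Fifteen-point titrations, each run in triplicate, with a 30 min room-temperature incubation beforehand.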
# % is set by controls: 0 for no effect and ±100 for the full control effect.
# Chain of Thyrotropin receptor (Homo sapiens) (P16473 whole entry, looked up): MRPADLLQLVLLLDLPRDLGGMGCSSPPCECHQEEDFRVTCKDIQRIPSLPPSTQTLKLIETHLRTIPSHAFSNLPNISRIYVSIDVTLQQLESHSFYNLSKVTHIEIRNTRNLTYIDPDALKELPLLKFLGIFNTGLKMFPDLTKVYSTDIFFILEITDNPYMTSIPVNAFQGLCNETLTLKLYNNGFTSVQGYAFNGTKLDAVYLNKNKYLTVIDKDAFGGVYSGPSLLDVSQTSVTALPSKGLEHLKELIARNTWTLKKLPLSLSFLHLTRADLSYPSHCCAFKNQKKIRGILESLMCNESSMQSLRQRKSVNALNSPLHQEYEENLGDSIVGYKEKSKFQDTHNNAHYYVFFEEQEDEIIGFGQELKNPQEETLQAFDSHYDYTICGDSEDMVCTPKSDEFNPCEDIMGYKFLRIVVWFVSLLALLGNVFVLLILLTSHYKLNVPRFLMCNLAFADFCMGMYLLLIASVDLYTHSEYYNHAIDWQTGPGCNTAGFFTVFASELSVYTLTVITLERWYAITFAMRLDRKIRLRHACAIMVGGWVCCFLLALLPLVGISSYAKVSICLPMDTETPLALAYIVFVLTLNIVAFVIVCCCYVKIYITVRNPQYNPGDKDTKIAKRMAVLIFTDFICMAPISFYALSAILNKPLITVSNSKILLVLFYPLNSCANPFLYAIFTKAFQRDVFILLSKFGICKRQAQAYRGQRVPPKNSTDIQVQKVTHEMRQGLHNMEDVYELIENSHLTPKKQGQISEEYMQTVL
row,Compound,activation
1,O=C(O)CCCc1c[nH]c2ccccc12,-11.7% (inactive)
2,Cc1cccc(C)c1NC(=O)c1cc(S(N)(=O)=O)c(Cl)cc1O,8.04% [at 42.5 µM] (inactive)
3,CCCC(=O)OC(=O)CCC,-7.42% (inactive)
4,O=CNNC=O,-2.19% (inactive)
5,CSSc1ccoc1C,1.35% (inactive)
6,Nc1ccc(S(=O)(=O)NCc2ccccc2)cc1,5.02% [at 42.5 µM] (inactive)
7,CCCCCCCC(=O)OCCCCCC,-5.46% (inactive)
8,Cc1cc([N+](=O)[O-])ccc1N,-4.01% (inactive)
9,CCN(CC)C(=O)N1CCN(C)CC1,3.39% [at 42.5 µM] (inactive)
10,O=C(c1ccccc1)c1ccc(O)cc1,-5.58% (inactive)
11,CCN(CC)CCOC(=O)C(c1ccccc1)c1ccccc1,18.7% [at 42.5 µM] (inactive)
12,Cc1cc(CCCOc2c(C)cc(-c3noc(C(F)(F)F)n3)cc2C)on1,-13.6% [at 42.5 µM] (inactive)
13,CCCCCCC(CO)CCCC (centres undefined),-16.7% (inactive)
14,C=CC(=O)O,0.644% [at 42.5 µM] (inactive)
15,CC(C)N(C)C,2.06% (inactive)
16,CC(=O)NNC(C)=O,-0.452% (inactive)
17,CC(C)(O)c1coc(S(=O)(=O)NC(=O)Nc2c3c(cc4c2CCC4)CCC3)c1,2.03% (inactive)
18,CCCc1nc2c(C)cc(-c3nc4ccccc4n3C)cc2n1Cc1ccc(-c2ccccc2C(=O)O)cc1,0.753% [at 42.5 µM] (inactive)
19,c1ccc2sc(SSc3nc4ccccc4s3)nc2c1,-4.06% [at 19 µM] (inactive)
20,Nc1nc(-c2ccc([N+](=O)[O-])cc2)cs1,-0.0313% (inactive)
21,O=c1[nH][nH]c(=O)c2cc([N+](=O)[O-])ccc12,-4.89% (inactive)
22,CC1=CC[C@@H]2C[C@H]1C2(C)C,21.3% [at 19 µM] (inactive)
23,CC(C)c1ccc(C(=O)N=C(N)N)cc1S(C)(=O)=O,4.06% [at 42.5 µM] (inactive)
24,COc1cc(C(C)=O)ccc1OCCCN1CCC(c2noc3cc(F)ccc23)CC1,-10.6% [at 42.5 µM] (inactive)
